The values below are quoted from earlier work in PubChem BioAssay AID977611.

The nature of this data set: PubChem AID 977611. As to conditions: PDB protein-ligand complexes, literature Kd.

About 3,900 (100%) of roughly 3,900 compounds were called active. The limit is not given here; nearly all actives have Kd up to about 4200 µM. So high a share suggests a set chosen from earlier hits. The list shows a part of the results. Where a SMILES comes first, the peptide text is derived from it. Non-standard residues stand in square brackets, D forms with d. Square brackets hold non-standard residues; d marks the D form. Residues, ends and D or L forms follow the SMILES beside them. Peptide text beside a SMILES is read from it. [ ]: non-standard residue; d: D form. Orn(CH(NH2)2) = NC(N)NCCC[C@H](N)C(=O)O

`CC(C)C[C@H](NC(=O)[C@H](CO)NC(=O)[C@H](CCCNC(N)N)NC(=O)[C@H](CC(C)C)NC(=O)[C@H](CO)NC(=O)[C@@H](NC(=O)[C@H](CC(C)C)NC(=O)[C@@H]1CCCN1C(=O)[C@H](Cc1ccc(O)cc1)NC(=O)[C@H](CC(C)C)NC(=O)[C@@H](N)CCC(=O)O)[C@@H](C)O)C(=O)O` (H-ELYPLTSL[Orn(CH(NH2)2)]SL-OH): the Kd (protein: ALIX, PDB entry 2r02) is 8 µM (active). Regarding H-PLYTSPSLPNITLGLP-OH, the dissociation constant (Kd) (protein: DNA-binding protein RFXANK, PDB entry 3uxg) was 109 µM (active). With Ac-LPLYTSPSLPNITLGLP-OH, the Kd (protein: Ankyrin Repeat Domains of Human ANKRA2, PDB entry 3v31) was 1.6 µM (active). Regarding `CC[C@H](C)[C@H](NC(=O)[C@@H]1CCCN1C(=O)[C@H](CC(C)C)NC(=O)[C@@H](NC(=O)[C@H](CO)NC(=O)CN)[C@@H](C)O)C(=O)N1CCC[C@H]1C(=O)NCC(=O)N[C@H](C(=O)N1CCC[C@H]1C(=O)N1CCC[C@H]1C(=O)N1CCC[C@H]1C(=O)N[C@@H](CC(N)=O)C(=O)N[C@@H](Cc1ccc(O)cc1)C(=O)N[C@@H](CC(=O)O)C(=O)N[C@@H](CO)C(=O)N[C@@H](CC(C)C)C(=O)O)[C@@H](C)O` (H-GSTLPIPGTPPPNYDSL-OH), the Kd (protein: Ubiquitin ligase Nedd4( WW? domain), PDB entry 1i5h) was 53 µM (active). Take H-NPGLAYGNPYS-OH: where the note is “protein: Galectin-8, PDB entry 4gxl”, the Kd was 5.2 µM (active). In the case of H-TCIYNPLFGS-OH, for the setting “protein: Sorting nexin-17 SNX17, PDB entry 4tkn”, the Kd was 1.3 µM (active).

As for `CCC(=O)C(=O)O`, where the note is “protein: 4-HYDROXY-2-OXO-HEPTANE-1,7-DIOATE ALDOLASE, PDB entry 4b5t”, the Kd is 470 µM (active). In the case of `CC(=O)N[C@H]1/C(=N/OC(=O)Nc2ccccc2)O[C@H](CO)[C@@H](O)[C@@H]1O`, the Kd reads like this: (protein: BETA-N-ACETYLHEXOSAMINIDASE, PDB entry 4azb) 0.0577 µM (active); (protein: BETA-N-ACETYLHEXOSAMINIDASE, PDB entry 4azg) 0.079 µM (active); (protein: BETA-N-ACETYLHEXOSAMINIDASE, PDB entry 4azi) 0.0356 µM (active). Consider `COc1ccc(C[C@H](NC(=O)[C@@H](C)NC(=O)CN2CCOCC2)C(=O)N[C@@H](Cc2ccccc2)[C@@H](O)[C@H](C)CO)cc1`, for which the Kd (protein: yCP, PDB entry 4qlv) is 0.014 µM (active).

In the case of `CCC[C@H](COc1ccc(-c2nc3ccccc3n2Cc2ccccc2)cc1)n1c(-c2ccccc2)nc2ccccc21`, the Kd (protein: Retinal rod rhodopsin-sensitive cGMP 3',5'-cyclic phosphodiesterase subunit delta, PDB entry 4jvb) is 0.039 µM (active). For the molecule `CSCC[C@H](NC(=O)[C@H](CCC(=O)O)NC(=O)[C@H](CCCNC(N)N)NC(=O)[C@@H](N)Cc1cnc[nH]1)C(=O)N[C@@H](C)C(=O)N[C@H](C(=O)N[C@@H](CC(=O)O)C(=O)N[C@@H](CS)C(=O)N1CCC[C@H]1C(=O)O)C(C)C` (H-H[Orn(CH(NH2)2)]EMAVDCP-OH), the Kd (protein: Par-6 PDZ domain, PDB entry 1x8s) is 8 µM (active). As to `CC[C@H](C)[C@H](NC(=O)[C@@H]1CCCN1C(=O)[C@H](CCCNC(N)N)NC(=O)[C@@H]1CCCN1C(=O)[C@H](Cc1cnc[nH]1)NC(=O)[C@@H](N)CO)C(=O)N[C@@H](CCCNC(N)N)C(=O)N[C@H](C(=O)O)C(C)C` (H-SHP[Orn(CH(NH2)2)]PI[Orn(CH(NH2)2)]V-OH), the Kd (protein: Chaperone protein DnaK, PDB entry 4ezr) is 6.3 µM (active). Consider `C[C@H](NC(=O)CN)C(=O)N[C@@H](Cc1ccccc1)C(=O)N[C@@H](Cc1ccccc1)C(=O)N[C@@H](CO)C(=O)N[C@@H](C)C(=O)N[C@@H](CCCNC(N)N)C(=O)NCC(=O)N[C@@H](Cc1cnc[nH]1)C(=O)N[C@@H](CCCNC(N)N)C(=O)N1CCC[C@H]1C(=O)O` (H-GAFFSA[Orn(CH(NH2)2)]GH[Orn(CH(NH2)2)]P-OH), for which, under “protein: fibrinogen-binding protein SdrG, PDB entry 1r17”, the Kd was 0.379 µM (active). As to H-GSLLRVQAHIRKKMV-OH, the Kd (protein: Myosin A tail domain interacting protein MTIP-delta60, PDB entry 4r1e) is 0.052 µM (active). Turning to `CSCC[C@H](NC(=O)[C@H](CCCCN)NC(=O)[C@@H](NC(=O)[C@H](Cc1ccc(O)cc1)NC(=O)[C@@H](NC(=O)CNC(=O)[C@@H](NC(=O)[C@@H](N)[C@@H](C)O)[C@@H](C)O)C(C)C)C(C)C)C(=O)N1CCC[C@H]1C(=O)N1CCC[C@H]1C(=O)O` (H-TTGVYVKMPP-OH), the Kd (protein: AP50, PDB entry 1h6e) was 0.7 µM (active). With `CC(C)C[C@H](NC(=O)[C@H](CCC(=O)O)NC(=O)[C@@H](N)CCCNC(N)N)C(=O)N[C@@H](CC(C)C)C(=O)N1CCC[C@H]1C(=O)N[C@@H](CCC(=O)O)C(=O)N[C@@H](CC(C)C)C(=O)N1CCC[C@H]1C(=O)N[C@@H](Cc1cnc[nH]1)C(=O)N1CCC[C@H]1C(=O)N1CCC[C@H]1C=O` (H-[Orn(CH(NH2)2)]ELLPELPHPP-aldehyde), the Kd (protein: MIT domain of Saci1372 (Vps4), PDB entry 2w2u) was 35 µM (active). `CSCC[C@H](NC(=O)[C@H](Cc1cnc[nH]1)NC(=O)[C@@H](NC(=O)[C@H](CCCCN)NC(=O)[C@H](C)NC(=O)[C@H](CO)NC(=O)[C@H](C)NC(=O)[C@@H](N)CCCNC(N)N)[C@@H](C)O)C(=O)N[C@@H](Cc1ccc(O)cc1)C(=O)N1CCC[C@H]1C(=O)N[C@H](C(=O)N[C@@H](CCCNC(N)N)C(=O)N[C@@H](CC(N)=O)C(=O)N[C@@H](Cc1ccc(O)cc1)C(=O)N[C@@H](CO)C(=O)N1CCC[C@H]1C(=O)O)C(C)C` (H-[Orn(CH(NH2)2)]ASAKTHMYPV[Orn(CH(NH2)2)]NYSP-OH): the Kd (protein: ezrinradixinmoesin (ERM) proteins, PDB entry 2emt) is 0.201 µM (active). On to `CC[C@H](C)[C@H](NC(=O)[C@H](CO)NC(=O)[C@H](CCCNC(N)N)NC(=O)CNC(=O)[C@H](C)NC(=O)[C@H](CCC(=O)O)NC(=O)[C@H](CCCCN)NC(=O)[C@@H](NC(=O)[C@@H](NC(=O)[C@H](C)NC(=O)[C@@H](NC(=O)[C@H](CC(C)C)NC(=O)[C@H](CO)NC(=O)CN)C(C)C)[C@@H](C)O)C(C)C)C(=O)N[C@@H](Cc1cnc[nH]1)C(=O)N[C@@H](CCC(=O)O)C(=O)N[C@H](C(=O)N1CCC[C@H]1C(=O)N[C@@H](CCCNC(N)N)C(=O)O)[C@@H](C)CC` (H-GSLVATVKEAG[Orn(CH(NH2)2)]SIHEIP[Orn(CH(NH2)2)]-OH), for which the Kd (protein: the BTB domain from B-cell lymphoma 6 protein(BCL6), PDB entry 1r2b) was 11.4 µM (active).
